Unmarked numbers belong to inactive results. No rule for the calls is given here.
Target: Pantothenate synthetase (Mycobacterium tuberculosis (strain ATCC 25618 / H37Rv)) (UniProt P9WIL5)
Experiment: Recombinant Mtb pantothenate synthetase (PanC) inhibitors, coupled enzyme, confirmatory (AID 375);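 also: 0% = full reaction with vehicle and 100% = no enzyme background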
Settings: coupled enzyme assay; at 10 µM, active compounds read high

Chain of Pantothenate synthetase (Mycobacterium tuberculosis (strain ATCC 25618 / H37Rv)) (P9WIL5 whole entry, looked up): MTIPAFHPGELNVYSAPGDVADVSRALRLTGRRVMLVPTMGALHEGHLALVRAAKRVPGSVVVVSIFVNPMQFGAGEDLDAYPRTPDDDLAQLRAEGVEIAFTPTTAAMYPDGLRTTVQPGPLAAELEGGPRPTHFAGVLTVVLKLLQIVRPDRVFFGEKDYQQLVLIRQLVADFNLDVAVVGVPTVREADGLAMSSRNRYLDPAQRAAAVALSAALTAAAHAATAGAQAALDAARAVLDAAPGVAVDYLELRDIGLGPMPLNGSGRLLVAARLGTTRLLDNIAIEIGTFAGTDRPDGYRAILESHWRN

Point of comparison: `COc1ccc(CCN2C(=O)CC(N3CCN(S(=O)(=O)c4ccccc4)CC3)C2=O)cc1` (stereo not given), inhibition 0%. Against it:
- COc1ccc(NC(=O)Nc2ccc(N3CCCC3=O)cc2)cc1OC — the same, 0%
- CC(=O)c1c(C)[nH]c(C(=O)OCc2nnc(-c3ccccc3)o2)c1C — the same, 0%
- CC(C)(C)OC(=O)N1CCC(C(=O)N[C@H](Cc2ccccc2)C(=O)O)CC1 — the same, 0%
- COC(=O)[C@H](C)NC(=O)Nc1cc(OC)ccc1OC — the same, 0%
- CC(NC(=O)Cc1cccs1)c1ccc2c(c1)OCO2 (stereo not given) — the same, 0%
- O=C(Nc1ccc(-c2noc(-c3cccs3)n2)cc1)c1cccnc1 — the same, 0%
- O=C(NCC1COc2ccccc2O1)c1ccc(NC(=O)c2ccco2)cc1 (stereo not given) — the same, 0%
- COc1ccc(/C(O)=C2/C(=O)C(=O)N(CCCN(C)C)C2c2ccco2)cc1Cl (stereo not given) — the same, 0%
- C=CCN(CC=C)C(=O)c1ccncc1 — the same, 0%
- Cc1cc(N2C(=O)C3C4C=CC(C4)C3C2=O)ccc1Br (stereo not given) — the same, 0%
- O=C(Cc1c(O)c2ccccc2[nH]c1=O)NCc1ccc(F)cc1 — the same, 0%
- CCCOc1cc(C)c(S(=O)(=O)N2CCN(C)CC2)cc1C — higher, 4%
- CCS(=O)(=O)c1nc2ccccc2n1CC(=O)N1CCOCC1 — the same, 0%
- CCC12CN3CC(CC)(CN(C1)C3c1ccc(OC(C)C)cc1)C2=O (stereo not given) — higher, 9%
- CCOCCCNC(=O)C(NC(=O)c1ccccn1)c1ccc(C)cc1 (stereo not given) — the same, 0%
- COCCNC(=O)c1c(N)n(/N=C/c2cccs2)c2nc3ccccc3nc12 — the same, 0%
- COc1ccc2[nH]c(=O)c(CNC3CCCCC3)cc2c1 — the same, 0%
- COc1ccc(C2C(C(C)=O)=C(C)N=c3s/c(=C/c4ccc5c(c4)OCO5)c(=O)n32)cc1 (stereo not given) — the same, 0%
- Cc1cccc2sc(NC(=O)Cn3cccc3)nc12 — the same, 0%
- CC1(C)CC(=O)C2=C(C1)Nc1nc(SCCN3CCOCC3)[nH]c(=O)c1C2c1cccs1 (stereo not given) — higher, 2%
- O=C(Nc1cccc2c1CCCC2)C1CCN(c2nnnn2-c2ccccc2)CC1 — higher, 5%
- CCOc1ccc(-c2nnn(CCC(=O)O)n2)cc1OC — the same, 0%
- CC(=O)Nc1ccc(OCC(O)CN2CCN(c3cccc(Cl)c3)CC2)cc1 (stereo not given) — higher, 3%
- Cc1ccc(-c2nnc3c4ccccc4c(C)nn23)cc1S(=O)(=O)N1CCN(C)CC1 — higher, 1%
- CCOC(=O)C1CCCN(c2c(N3CCN(c4ccccn4)CC3)c(=O)c2=O)C1 (stereo not given) — higher, 2%
- CCOC(=O)c1c(NC(=O)c2nn(CC)cc2Br)c(C#N)cn1-c1ccccc1 — the same, 0%
- COc1cc(Cn2c(C(=O)O)cc3sccc32)cc(OC)c1OC — the same, 0%
- C=CCOc1nc(N(C)C)nc(N(C)C)n1 — higher, 7%
- O=C(CN1C(=O)CCS(=O)(=O)c2ccccc21)Nc1cccc(F)c1 — higher, 5%
- N#Cc1c(-c2ccc3c(c2)OCO3)csc1N — higher, 9%
- O=C(NC12CC3CC(CC(C3)C1)C2)C1CCCN1C(=O)NC1CCCCC1 (stereo not given) — the same, 0%
- COC(=O)c1ccc(Oc2nc(NC(C)C)nc(N(C)C)n2)cc1 — higher, 1%
- O=C(C1CCN(S(=O)(=O)c2ccc(-n3cnnn3)cc2)CC1)N1CCN(c2ccccc2)CC1 — higher, 11%
- CC1CCc2nn(CC(=O)N3CCN(C(=O)c4ccco4)CC3)cc2C1 (stereo not given) — higher, 10%
- COc1ccccc1NC(=O)C1=C(C)NC(SCC(=O)c2ccc(C)cc2)=C(C#N)C1c1ccco1 (stereo not given) — the same, 0%
- NC(=O)NC(c1ccccc1)c1ccccc1F (stereo not given) — higher, 3%
- CCOC(=O)c1nnc(-c2ccccc2)o1 — higher, 2%
- COC(=O)c1cnn2c(C(F)(F)F)cc(-c3ccco3)nc12 — the same, 0%
- COP(C)(=O)c1c(C)nn(-c2ccccc2)c1C (stereo not given) — the same, 0%

Source: PubChem BioAssay
